Source: PubChem BioAssay
TLR4 MyD88 comp – blocks binding of human TLR4 to MyD88. O00206+Q99836. HeLa CL3-4 TLR4/MyD88 BLA complementation, FRET ratio. inhibition, % at 8.4 µM. 200,000 compounds, 0.18% hits. AID 861; in the data active = inhibition above about 25%;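 also: 0% = vehicle and 100% = reference inhibitor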
ABHD5-PLIN5 inh – blocks binding of human ABHD5 to perilipin-5 | Q00G26+Q8WTS1 | 360,000 compounds, 0.78% hits | inhibition, % at 4 µM | AID 602281 | Split G. princeps luciferase complementation, luminescence, 4 h;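 active = inhibition above the mean inhibition across every tested compound plus 3 SD, cut at about 22% in these data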;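 also: 0% = DMSO only wells and the 100% control is not disclosed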
Target sequence (Q00G26 whole entry, looked up): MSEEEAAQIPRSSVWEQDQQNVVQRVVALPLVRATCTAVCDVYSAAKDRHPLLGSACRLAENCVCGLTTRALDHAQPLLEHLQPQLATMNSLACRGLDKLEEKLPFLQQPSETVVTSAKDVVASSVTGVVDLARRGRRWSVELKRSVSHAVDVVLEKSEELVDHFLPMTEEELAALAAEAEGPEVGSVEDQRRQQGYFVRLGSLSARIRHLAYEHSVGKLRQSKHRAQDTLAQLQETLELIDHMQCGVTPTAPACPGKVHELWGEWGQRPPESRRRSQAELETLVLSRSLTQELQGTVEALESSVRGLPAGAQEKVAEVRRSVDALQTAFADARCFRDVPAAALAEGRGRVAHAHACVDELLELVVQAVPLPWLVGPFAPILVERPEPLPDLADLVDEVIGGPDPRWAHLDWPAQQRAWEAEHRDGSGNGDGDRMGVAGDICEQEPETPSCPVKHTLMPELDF
Target sequence (Q8WTS1 whole entry, looked up): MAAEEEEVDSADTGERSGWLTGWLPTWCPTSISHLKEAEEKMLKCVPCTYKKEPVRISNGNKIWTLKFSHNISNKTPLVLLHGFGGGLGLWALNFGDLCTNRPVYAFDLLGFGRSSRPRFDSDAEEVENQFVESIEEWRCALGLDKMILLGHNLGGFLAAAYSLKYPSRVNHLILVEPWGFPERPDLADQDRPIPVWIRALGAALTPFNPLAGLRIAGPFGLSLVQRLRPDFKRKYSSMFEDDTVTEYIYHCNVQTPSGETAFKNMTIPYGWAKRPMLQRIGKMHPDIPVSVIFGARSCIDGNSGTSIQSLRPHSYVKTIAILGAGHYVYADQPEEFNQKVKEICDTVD
m5-HT2A agonist – mouse HTR2A agonism via beta-arrestin recruitment; P35363; CHO-K1 mHTR2A beta-arrestin complementation, luminescence; percent of 30 µM serotonin response; activation, % at 7.6 µM; 360,000 compounds, 0.66% hits; AID 624169;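 active = activation above a run cutoff, the mean activation of all tested compounds plus 3 SD, cut at about 14% in these data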;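 also: 0% = plate median of compound wells and 100% = 30 µM serotonin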
TLR9-MyD88 block – TLR9-MyD88 interaction inhibition | Q9NR96+Q99836 | CHO BLA complementation TLR9-MyD88, CCF4 FRET ratio | inhibition, % at 4.98 µM | 340,000 compounds, 0.21% hits | AID 504734;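 active = inhibition above the mean over all tested compounds plus 3 SD, cut at about 21% in these data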;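 also: 0% = DMSO only wells and 100% = clavulanate BLA inhibitor control wells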
NOD2 RIPK2 PPI – blocks binding of human NOD2 to RIPK2; O43353; CHO BLA complementation NOD2-RIPK2, CCF4 ratio; inhibition, % at 4.98 µM; 360,000 compounds, 0.38% hits; AID 624267; in the data active = inhibition above about 21%;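 also: 0% = vehicle only and 100% = reference blocker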
CRFR2-BP antag – antagonists of CRF-binding protein/CRF-R2 receptor complex; HEK293 CRF-R2/CRF-BP, CRF-induced calcium fluorescence; AID 588475; 350,000 compounds, 0.59% hits; inhibition, % at 11.8 µM;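 active = inhibition of the ligand-induced calcium signal above about 50% at the single tested concentration, limit read from the data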
ABHD5-PLIN5 conf – confirmation of human ABHD5-PLIN5 interaction inhibitors. shares compounds with ABHD5-PLIN5 inh. AID 651612. biochemical ABHD5-PLIN5 interaction, luminescence. 2,200 compounds, 67% hits. inhibition, % at 4 µM; in the data active = inhibition above about 23%;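 also: 0% = DMSO vehicle wells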
HNF4 counter – HNF4 split-luciferase signal hit, counter-screen | shares compounds with ABHD5-PLIN5 inh | HNF4 dimerization, luminescence, biochemical | inhibition, % at 4 µM | 2,200 compounds, 77% hits | AID 651674;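 active = mean inhibition across replicate wells exceeding the computed hit threshold, cut at about 13% in these data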;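 also: light from luciferase halves that rejoin when HNF4 fusion proteins dimerize; 0% = DMSO only wells and the 100% control is not given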
Active calls of the source: *; . = not tested or not shown. A selection: hits, their analogues and other compounds. The true share with any hit is near 2.4%.

SMILES	TLR4 MyD88 comp	ABHD5-PLIN5 inh	m5-HT2A agonist	TLR9-MyD88 block	NOD2 RIPK2 PPI	CRFR2-BP antag	ABHD5-PLIN5 conf	HNF4 counter
Oc1ccc2sc(-c3ccccc3O)c(-c3ccc(OCCN4CCCCC4)cc3)c2c1	.	27*	-5	.	11	.	18	.
CC(=O)N(CCC(Cc1ccccc1)c1ccco1)Cc1ccco1 (stereo not given)	.	16	4	-8	-1	6	.	.
S=C(NCCCN1CCOCC1)N1CCN(c2nc(-c3ccc(Cl)cc3)cs2)CC1	-5	32*	-7	-6	10	21	17	3
CCOC(=O)C1(C)CCCN(C(=O)Cc2ccc3ccccc3c2)C1 (stereo not given)	.	7	10	.	2	.	.	.
COC(=O)C[C@@H]1CC[C@@H](NS(=O)(=O)c2ccccc2OC)[C@@H](CO)O1	.	-2	8	.	-9	.	.	.
CC1Sc2ccc(S(=O)(=O)N3CCC(C(=O)NCc4ccc(Cl)cc4)CC3)cc2NC1=O (stereo not given)	.	27*	-3	-6	-3	3	43*	.
Cc1ccc(-c2ccc(SCC(=O)Nc3cc(C)on3)nn2)cc1	5	55*	6	2	-9	8	3	1
CC(=O)C1=C(S(=O)(=O)c2ccc(C)cc2)CS(=O)(=O)C1	-13	29*	0	-8	-4	19	99*	110*
O=[N+]([O-])/C=C/c1cn(Cc2ccccc2)c2ccccc12	1	31*	-5	6	9	-22	101*	99*
CC(=O)N1CCc2c(sc(NC(=O)CCS(=O)(=O)c3ccccc3)c2C(N)=O)C1	.	-2	-3	-10	10	5	.	.
COc1ccc(C=CC(=O)c2ccc(OC)c(OC)c2O)cc1OC	.	46*	-7	-3	4	-16	55*	44*
O=C(/C=C/c1cccc(OCc2ccccc2)c1)c1cccnc1	23	36*	-2	1	-6	4	61*	70*
Cc1cc(NS(=O)(=O)c2ccc(NC(=O)/C=C/c3ccc(C)o3)cc2)nc(C)n1	-21	29*	-4	8	-5	3	51*	60*
O=c1[nH]c(=S)[nH]c2c1C(c1ccc(F)cc1)OC(CCOCc1ccccc1)C2 (stereo not given)	.	-9	-2	.	8	.	.	.
CCC(=O)Nc1ccc2c(c1)OC[C@@H](C)N(Cc1cccc(F)c1)C[C@@H](C)[C@@H](OC)CN(C)C2=O	.	-9	-3	.	-2	.	.	.
Cc1ccc(-c2csc(NC(=O)c3ccc(-c4ccccc4)cc3)n2)o1	2	55*	0	-5	9	-7	25*	27*
O=C([C@H]1O[C@@H](n2ccc(=O)[nH]c2=O)[C@H](O)[C@@H]1O)N(CCC1=CCCCC1)CC1CC1	.	-2	-3	.	-9	.	.	.
COc1ccc(-c2csc(NC3OC(=O)c4c3ccc(OC)c4OC)n2)cc1OC (stereo not given)	.	34*	-1	4	12	-13	63*	49*
CC1ON=C(c2ccccn2)N(Cc2ccc(S(C)(=O)=O)cc2)C1=O (stereo not given)	.	3	3	.	3	.	.	.
COc1ccc(C=C(C(=O)c2ccccc2)C(=O)c2ccccc2)cc1	.	60*	-9	.	-8	.	61*	56*
COc1ccccc1/C=C/C(=O)c1ccc(Cl)cc1	1	27*	3	3	6	20	69*	49*
O=C(Nc1ccc(Cl)cc1)N[C@@H]1CC[C@H](CCNS(=O)(=O)c2ccccc2F)O[C@@H]1CO	.	-1	-3	.	-8	.	.	.
COC(=O)[C@@]12C[C@@H](CC(=O)N3CCSCC3)C(=O)N(Cc3cccc4ccccc34)C1=CCC(C)(C)C2	.	5	3	.	-4	.	.	.
CCCC(c1nnnn1CC1CCCO1)N1CCN(c2nc3ccccc3s2)CC1 (stereo not given)	-4	5	2	-12	1	6	.	.
CC(=O)Nc1ccc(OCC(O)Cn2ccnc2)cc1 (stereo not given)	16	-1	-1	7	-14	1	.	.
SMILES	TLR4 MyD88 comp	ABHD5-PLIN5 inh	m5-HT2A agonist	TLR9-MyD88 block	NOD2 RIPK2 PPI	CRFR2-BP antag	ABHD5-PLIN5 conf	HNF4 counter
COc1cc(CCN(C(=O)c2cc3ccccc3[nH]2)C(c2ccccn2)c2nc3ccccc3[nH]2)cc(OC)c1 (stereo not given)	.	0	-3	.	-6	.	.	.
Cc1ccc(-c2csc3ncnc(OCC(=O)NC(=O)NCc4ccco4)c23)cc1	-3	31*	0	-8	-10	2	15	13*
CC(=O)OC[C@@H]1CN(Cc2ccccc2)C[C@H](n2cnc3c(NC4CCC4)ncnc32)O1	.	1	-4	.	-6	.	.	.
C#CCOCCOCCOCCNc1nc(N2CCN(C(=O)CCCCCCCCCCNC(=O)[C@@H](CCC(=O)O)n3cc(CCCCCN)nn3)CC2)nc(N2CCN(C(=O)CCCCCCCCCCNC(=O)[C@H](CCCCN)n3cc(C[C@@H](C)CC)nn3)CC2)n1	.	41*	1	6	3	-189	17	-7
COc1cc(CNCCN2CCOCC2)ccc1OCc1ccc(Cl)cc1Cl	7	24*	-5	-6	6	-3	12	13*
CCCS(=O)(=O)NC(=O)C1(C)CCCN(C(=O)c2ccc(C(=O)OC)cc2)C1 (stereo not given)	.	0	2	.	5	.	.	.
CCOC(=O)/C=C1\CN(CCC(C)C)S(=O)(=O)c2ccccc21	.	5	3	6	1	0	.	.
CCc1nc2c(OCc3cc(Cl)cc(Cl)c3)cccn2c1N(C=O)Cc1ccccc1	.	2	-1	.	4	.	.	.
Cc1ccc(Nc2cc(C)nc(NCc3ccccc3)n2)cc1	8	23*	-6	-6	2	-91	12	15*
CC(=O)c1ccc(-n2c(CCC(=O)O)ccc2-c2cccs2)cc1	-7	32*	-5	-7	-4	26	5	49*
CCN(C(=O)CN1C(=O)NC2(CCc3ccccc32)C1=O)C1CCS(=O)(=O)C1 (stereo not given)	.	-10	-8	-4	-1	6	.	.
NS(=O)(=O)c1ccc(CCNC(=O)c2cc(-c3ccco3)nc3ccccc23)cc1	.	25*	-8	-4	-20	5	22*	22*
CC1(C(=O)NS(=O)(=O)C2CC2)CCN(C(=O)c2ccc(F)cc2Cl)C1 (stereo not given)	.	1	10	.	-14	.	.	.
